Screening data as filed in PubChem BioAssay.
This excerpt belongs to a sample that is enriched for hits.
LmPK inh = blocks Leishmania mexicana pyruvate kinase activity. Q27686. purified LmPK, Kinase-Glo ATP luminescence, 1 h. Potency, µM (doses to about 57.5 µM), hits mostly inhibitors. 290,000 compounds, 0.37% hits. AID 1721
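Purified LmPK (0.1 nM) with 0.5 mM PEP and 0.1 mM ADP in imidazole buffer pH 7.2 with MgCl2/KCl, 1 h at room temperature. ATP formed was read by luciferase luminescence and normalized to no-enzyme and uninhibited controls.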
Cycloheximide cs = affects cycloheximide protein synthesis inhibition readout, counter-screen. max response, %. 300,000 compounds, 12% hits. cell reporter, cycloheximide protein synthesis inhibition counterscreen; in the data active = max response mostly above about 13%, no sharp cut-off; inactive = mostly below about 14%; note: read at 38.3 µM for the half of the compounds with a filed dose
Shiga inhibitor = Shiga toxin inhibition. Vero cells, Shiga toxin protein synthesis inhibition reporter. inhibition, % at 38.7 µM. 290,000 compounds, 9.2% hits. AID 2315; in the data active = inhibition mostly above about 28%, no sharp cut-off; inactive = mostly below about 43%
Tb PYK inh = inhibitors of Trypanosoma brucei pyruvate kinase; TbPYK enzyme, Kinase-Glo Plus ATP luminescence, 45 min; Potency, µM (top dose mostly 76.8 µM), most hits filed as inhibitors; 410,000 compounds, 0.12% hits; AID 624173; note: nearly all actives have a fitted effect of over 50% in size
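Screened from lowest to highest concentration, compounds were pinned into TbPYK/substrate mixtures, and ADP (130 uM final) was added. Plates sat at room temperature for 45 min prior to Kinase-Glo Plus detection by luminescence.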
Sm TGR inh = inhibitors of Schistosoma mansoni thioredoxin glutathione reductase; Q962Y6; purified TGR, DTNB reduction, TNB absorbance 405 nm; Potency, µM (top dose mostly 114 µM), hits mostly inhibitors; 360,000 compounds, 3% hits; AID 485364; note: nearly all actives have a fitted effect of over 60% in size
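First, TGR (20 nM dispensed) and NADPH were mixed with compound. Second, a 15 min room-temperature incubation followed. Third, further NADPH and then DTNB were added to start the reaction. Finally, TNB absorbance was monitored kinetically.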
FBPA Giardia inh = blocks Giardia fructose-bisphosphate aldolase activity. A8B2U2. purified Giardia FBPA. Potency, µM (top dose mostly 59.6 µM), usual class: inhibitors. 290,000 compounds, 0.71% hits. AID 2451; note: nearly all actives have a fitted effect of over 55% in size
Target sequence (A8B2U2 whole entry, looked up): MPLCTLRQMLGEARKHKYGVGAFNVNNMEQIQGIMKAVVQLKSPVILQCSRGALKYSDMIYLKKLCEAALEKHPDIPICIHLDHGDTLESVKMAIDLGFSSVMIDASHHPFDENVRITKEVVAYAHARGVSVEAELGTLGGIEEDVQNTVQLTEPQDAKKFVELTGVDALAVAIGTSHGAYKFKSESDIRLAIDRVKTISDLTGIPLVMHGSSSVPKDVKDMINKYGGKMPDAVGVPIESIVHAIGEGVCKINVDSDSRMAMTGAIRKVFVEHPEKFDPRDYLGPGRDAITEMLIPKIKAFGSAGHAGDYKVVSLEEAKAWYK
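40 nM FBPA preincubated 10 min at RT with compound (up to 57.5 uM final), then substrate plus GAPDH/TPI/NAD/arsenate coupling and diaphorase/resazurin added. Fluorescence read after 20 min at RT, 525/598 nm.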
Hits are given with their value; – = inactive; ? = inconclusive; · = no result shown; + = active, no number; [ ] = remark or other dose. Unless noted, calls come from the whole dose curve; as a rule, active = well fitted curve in the direction sought with a large enough effect; inconclusive = small, poorly fitted or top-dose-only effect, or another doubt; inactive = no such curve, though single readings can be large; an effect the other way counts as inactive or inconclusive.

SMILES | LmPK inh | Cycloheximide cs | Shiga inhibitor | Tb PYK inh | Sm TGR inh | FBPA Giardia inh
CC(C)N(CC#CC(O)(c1ccccc1)c1ccccc1)C(C)C | – | – | – | – | 40µM | –
Cc1ccc(C(=O)OCC(=O)N2CCOCC2)cc1 | – | 27 | 50 | – | – | –
Cc1cc(C(=O)COC(=O)c2ccc(O)cc2)c(C)n1-c1ccccc1F | – | 41.6 | 107.3 | – | – | –
COc1ccc(NC(=O)c2c(-c3ccccc3)c(-c3ccccc3)nn(C)c2=O)cc1OC | · | · | · | – | – | ·
O=[N+]([O-])/C(C(Cl)=C(Cl)Cl)=C(\Sc1ccccc1)N1CCCCC1 | – | – | – | – | 13µM | –
COc1cccc(C2=NOC(C(=O)N3CCN(C(=O)c4ccco4)CC3)C2)c1 (configuration not stated) | – | – | – | – | – | –
COc1cc(OC)c2c(=O)cc(-c3ccccc3)oc2c1 | – | 38.4 | 109.5 | – | – | –
Cc1ccc(CN2C(=O)C(CC(C)C)Nc3ncnc(N4CCCCC4)c32)cc1 (configuration not stated) | · | · | · | – | · | ·
Cc1cc(C)nc(NC(=O)CSc2nc3ccccc3s2)n1 | – | 33.0 | 82.6 | – | – | –
Cc1c(N/C=C/C(=O)c2ccc(Cl)cc2)c(=O)n(-c2ccccc2)n1C | – | – | – | – | – | –
CC1CCCC(C)N1/N=C/C=C/c1ccccc1[N+](=O)[O-] (configuration not stated) | – | 38 | 69 | – | – | –
O=C1CCCCN1CCc1c[nH]c2ccccc12 | – | 25 | + | – | – | –
CNC(=S)N1CCN(c2nc(-c3cccc(OC)c3)cs2)CC1 | – | 9.9 | – | – | – | –
O=C(N/N=C/c1cccnc1)c1cccc(Cl)c1 | – | 27.6 | 33.0 | – | – | –
Cc1ccc(-c2noc(-c3ccno3)n2)cc1 | – | 49 | 82 | – | – | –
O=C(CNC(=O)c1ccc2c(c1)S(=O)(=O)N=C1CCCCCN12)Nc1ccc(F)c(F)c1 | · | · | · | – | – | ·
O=C(Cn1c(=O)oc2cc(Cl)ccc21)Nc1cccc(C(F)(F)F)c1 | · | · | · | – | – | ·
COCCNc1ccnc(-c2ccccc2CN(C)C)n1 | · | · | · | · | · | –
CCCCNC(=O)C1(C)CCN1C(=O)c1cncc(Br)c1 (configuration not stated) | · | · | · | – | · | ·
N#Cc1c(/N=C/c2ccc(O)cc2O)sc2c1C1CCN2CC1 | – | 9.9 | – | – | – | –
O=C(CSc1nc2ccccc2nc1Cc1ccccc1F)Nc1cccc(C(F)(F)F)c1 | · | · | · | – | 79.4µM | ·
O=C1c2ccccc2C(=O)N1c1cccc(-c2nc3ccccc3o2)c1 | – | – | – | – | – | –
Nc1c(Cl)ncnc1N/N=C/c1ccnc2ccccc12 | – | – | – | – | – | –
COc1ccc(NC(=O)C(OC)c2ccccc2)cc1Cl (configuration not stated) | – | – | – | – | – | –
CC(=O)Nc1cc(-c2nc3ccccc3s2)ccc1C | · | · | · | – | – | ·
SMILES | LmPK inh | Cycloheximide cs | Shiga inhibitor | Tb PYK inh | Sm TGR inh | FBPA Giardia inh
Cc1ccc(-c2ccc(SCC(=O)Nc3ccc4c(c3)OCCO4)nn2)cc1 | – | 28 | 22 | – | – | –
O=C(O)Cn1cnc2c(oc3ccccc32)c1=O | – | – | – | – | – | –
CCOc1ccc2nc(N3CCC(C(=O)Nc4nnc(CC)s4)CC3)sc2c1 | – | 81 | 167 | – | – | –
Cc1cn(-c2cc(NC(=O)c3ccc(C)c(Nc4nccc(-c5cccnc5)n4)c3)cc(C(F)(F)F)c2)cn1 | · | · | · | – | · | ·
CC1(C)CCC(c2ccc(Cl)cc2)=C(CN2CCN(c3ccc(C(=O)NS(=O)(=O)c4ccc(N[C@H](CCN5CCOCC5)CSc5ccccc5)c(S(=O)(=O)C(F)(F)F)c4)cc3)CC2)C1 | · | · | · | – | · | ·
COc1ccc(-c2ccc(C(c3c(C)[nH][nH]c3=O)c3c(C)[nH][nH]c3=O)o2)c([N+](=O)[O-])c1 | – | – | – | – | 28.2µM | 6.29µM
COc1cc(NC(=O)c2ccc3snnc3c2)cc(OC)c1 | – | 29 | – | – | – | –
O=C(CSc1nc2c([nH]c3ccccc32)c(=O)n1-c1ccccc1)c1ccc(Cl)cc1 | · | · | · | – | – | ·
Cc1ccc(NC(=O)CCCn2c(=O)oc3ccccc32)c(O)c1 | – | 12.1 | – | – | – | ·
CCC(=O)c1cn(CC(=O)Nc2ccc(C)cc2)c2ccccc12 | – | – | – | – | 100µM | –
N#Cc1ccccc1NC(=O)c1cc2c(=O)n3ccccc3nc2s1 | · | · | · | – | – | ·
C/C(=N\NC(=O)C1CC1)c1cccs1 | – | – | – | – | – | –
Cc1ccn2cc(-c3cccc(NC(=O)C(C)C)c3)nc2c1 | – | 22.5 | – | – | · | –
O=C(CC1C(=O)OCCN1Cc1ccccc1)Nc1ccc(F)cc1 (configuration not stated) | · | · | · | – | ? | ·
CC1(C(=O)NS(=O)(=O)c2ccc(F)cc2F)CCN1C(=O)Cc1ccc(-c2ccccc2)cc1 (configuration not stated) | · | · | · | – | · | ·
CC(C)(C)c1ccc(C2=NC(C)(C)N(CC(=O)Nc3ccc(F)c(F)c3)C2=O)cc1 | · | · | · | – | – | ·
O=C(NCc1ccc2c(c1)OCO2)c1ccc(Br)o1 | – | – | – | – | – | –
COCCN1C[C@@H](CO)O[C@@H](n2cnc3c(NCc4ccc(F)cc4)ncnc32)C1 | · | · | · | – | · | ·
CCc1ccc(OCCNC(=O)c2ccco2)cc1 | – | 34 | 52 | – | – | –
CNC(=O)Oc1cccc(-c2cn3cc(OC(=O)NC)ccc3n2)c1 | – | 37 | + | – | – | ?
O=C(NC(c1ccccc1)c1ccccc1)c1ccc(Br)o1 | – | – | – | – | – | –
CN(C)c1ccc(C(=O)N2CCC2(C)C(=O)O)cc1 (configuration not stated) | · | · | · | – | · | ·
Cc1ccc2oc(-c3ccc(NC(=O)c4oc5ccc(Cl)cc5c4C)cc3)nc2c1 | · | · | · | – | – | ·
CC(C)C(=O)Nc1cccc(C(=O)Nc2nnc(C(C)C)s2)c1 | – | 42 | 92 | – | – | –
CC1(C(=O)Nc2ccccc2)Cc2c(-c3cccc(C(F)(F)F)c3)ccnc2O1 (configuration not stated) | · | · | · | – | · | ·
SMILES | LmPK inh | Cycloheximide cs | Shiga inhibitor | Tb PYK inh | Sm TGR inh | FBPA Giardia inh
Clc1ccc(CN2CCCCCCC2)cc1Cl | – | – | – | – | – | ?
O=C(Cn1cc(C(=O)C2CC2)c2ccccc21)NCc1ccccc1 | – | 34.4 | 52.7 | – | – | –
Cc1cccc(NC(=O)c2ccc(S(=O)(=O)C(F)F)cc2)c1C | – | 16 | – | – | – | –
Cc1ccc(C2CC(c3ccccc3)=NN2c2ccccc2)o1 (configuration not stated) | – | 21 | 64 | – | – | –
Cc1cc(=O)oc(C)c1C(=O)OCC(=O)c1ccccc1 | – | 29.6 | – | – | – | –
CCCCN(C(=O)c1ccc(C#N)cc1)c1c(N)n(CCC)c(=O)[nH]c1=O | – | – | – | – | – | –
CC(C)c1ccc(CNc2ncc(Br)cn2)cc1 | – | 16.8 | 32.0 | – | – | –
O=C(COc1ccc2c(c1)OCO2)Nc1nccs1 | 14µM | – | 58 | ? | – | –
CNS(=O)(=O)c1cn(CC(=O)Nc2ccc(OC)cc2OC)cc1S(=O)(=O)NC | · | · | · | –[15.4 µM] | – | ·
O=C(Nc1ccc(F)cc1)Nc1csc2c1CCCC2 | · | · | · | – | – | ·
Fc1ccc(N/N=C/c2ccncc2)c(F)c1 | – | 40 | 50 | – | – | –
